Among all 360,000 compounds or so, about 7,500 (2.1%) were called active. Roughly 20% stayed inconclusive and do not appear here. What follows is part of a selection rich in actives, with near analogues and random picks from the rest. Values without a mark were called inactive. Calls follow the shape of the dose curve; as a rule, active = well fitted inhibition curve with a large enough effect; inconclusive = small, poorly fitted or top-dose-only effect, or effect the other way; inactive = flat fitted curve, though single readings scatter.
% is scaled to controls: 0 for no effect and ±100 for the full control effect; potency is read from the fitted curve at half-maximal effect.

The nature of the experiment: Nrf2 qHTS screen for inhibitors. Also: nearly all actives have a fitted effect of over 60% in size. The note with it: A549 ARE-Fluc reporter, luciferase luminescence, 18-24 h; series mostly up to 46 µM; activity change, negative = inhibition: at the top concentration. The source says:
NIH Molecular Libraries Probe Production Network [MLPCN]
NIH Chemical Genomics Center [NCGC]
Assay Provider: Shyam Biswal, Johns Hopkins University
Nrf2 is a transcription factor that maintains cellular redox homoestasis and protects cells from xenobiotics. Nrf2 binds to the antioxidant response element (ARE) to induce gene expression of a broad spectrum of genes that encode for antioxidants. […] Finding a small molecule that act as an inhibitor of Nrf2 function would represent a novel therapeutic target that could lead to improvement in survival of patients undergoing chemo- and/or radio- therapy.
This is the Nrf2 activity measured in the luminescent read.
1. Shibata, T., et al., Genetic Alteration of Keap1 Confers Constitutive Nrf2 Activation and Resistance to Chemotherapy in Gallbladder Cancer. Gastroenterology, 2008.
2. Sjoblom, T., et al., The consensus coding sequences of human breast and colorectal cancers. Science, 2006. 314(5797): p. 268-74.
NCGC Assay Protocol Summary:
A concentration-response assay was performed with A549 ARE_Fluc cells which are suspended in 5% FBS OPTI-MEM. Five uL were dispensed into 1536-well white TC-treated plate using the Kalypsys dispenser to achieve a density of 5000 cells/well in all columns except column 1. The plate is incubated at 37deg C at 5% CO2 for 2 hours before 23 nL of compounds are added with the Kalypsys pin tool equipped with a 1,536-pin array containing 10-nL slotted pins (FP1S10, 0.457-mm diameter, 50.8 mm long; V&P Scientific). The control compounds Budesonide and Staurosporine are both added at a concentration of 2mM and Budesonide is also added as a 1:10 titration, starting at 200uM, to achieve dose-response. After an 18-24 hour incubation at 37deg C at 5% CO2, 5ul of medium is added to column 1. Afterwards 1ul of 5x of CellTiter-Fluor (Promega) is added to every well. The plate is then incubated at 37deg C at 5% CO2 for 30 minutes before they are read on the ViewLux (Perkin Elmer) for a fluorescent read Ex=405(10)/Em=525(10) for a 3 second exposure, 2x binning, and high gain. Then 3 uL of 3x BugLite is dispensed into all wells and the plate is incubated at ambient room temperature for 15 minutes. Afterwards another ViewLux read is performed using the clear filter to get a luminescent read with the settings of 40 second exposure, 2x binning, and high gain. Cytotoxicity is assessed through the first fluorescent read and then biochemical activity against Nrf2 is measured in the luminescent read.
`Cc1nn(-c2ccccc2)c(C)c1NC(=O)COC(=O)Cc1ccccc1`: the “activity change, negative = inhibition” value was -2.94%.
On the same count and under the same terms, under `COCc1cc(OC(=O)N(C)C)nc(-c2ccc(C)c(Cl)c2)n1` stands -1.28%; under `CCOC(=O)CC(SP1(=S)OCC2(CCCCO2)C(C2CCCCO2)O1)C(=O)OCC` (stereo not given), -7.98%; under `O=C1NC(=O)C(Cc2ccccc2)C(=O)N1`, 2.99%.
Turning to `CCC(C)(O)C(=O)OC1C(=O)OC2CC3C(C)=CC(=O)C(O)C3(C)C3C4(O)OCC23C1C(C)C4O` (stereo not given), the Potency was 0.58 µM (active).
For `CCCCC(=O)N/N=C/c1c(O)n(CCC2=CCCCC2)c(=O)[nH]c1=O`, the Potency is 18.4 µM (active).
With `COC1=C[C@@H]2[C@@H]3Cc4ccc(OC)c(O)c4[C@]2(CCN3C)CC1=O`, the “activity change, negative = inhibition” value was 3.67%.
Take `CCN(CC)C(=O)Oc1ccc(NC(=O)N2CCOCC2)cc1`: the “activity change, negative = inhibition” value is -7.97%.
As to `C[C@]12CC[C@H](O)C[C@H]1CC[C@@H]1C2CC[C@]2(C)[C@@H](C3=CC(=O)OC3)[C@@H](O)C[C@]12O` (stereo not given in full), the Potency is 1.84 µM (active).
In the case of `COc1cccc(C(=O)Nc2ccc(-c3cc(C(F)(F)F)nn3-c3ccccc3)cc2)c1`, the Potency is 14.6 µM (active).
As for `CN1CCC(N(C)Cc2cccnc2)CC1`, the “activity change, negative = inhibition” value was -8.41%.
In the case of `CC[C@H]1CN2CCc3cc(OC)c(OC)cc3[C@@H]2C[C@@H]1C[C@H]1NCCc2cc(OC)c(OC)cc21`, the Potency is 0.411 µM (active).
As for `COc1cccc(CN2CCCC(C(=O)c3ccccc3SC)C2)c1O` (stereo not given), the “activity change, negative = inhibition” value is -1.57%.
For `CC12CCC(O)CC1CCC1C2CCC2(C)C(C(=O)CC(O)C(F)(F)F)CCC12` (stereo not given), the “activity change, negative = inhibition” value is -6.35%.
The same measure, in the same setting: under `COC(=O)C1=C(c2ccccc2)C[C@@H]2CC[C@H]1N2C(=O)NCc1ccco1` stands 6.49%.
On to `Cc1ccccc1NC(=O)COC(=O)c1cc(C)n(C2CC2)c1C`, for which the “activity change, negative = inhibition” value is 3.85%.
On the same count and under the same terms, under `C[C@]12CCC3C(CC[C@H]4[C@H](O)[C@H](O)CC[C@]34C)C1CCC2=O` (stereo not given in full) stands -6.32%; under `C[C@]12CC[C@H](O)CC1=C([N+](=O)[O-])CC1C2CC[C@@]2(C)C1CC[C@@H]2O` (stereo not given in full), 0.87%.
Take `CC1CNCCN1c1ccc(Cl)cc1` (stereo not given): the “activity change, negative = inhibition” value is 8.73%.
Same read-out and setting: as for `CC(=O)c1c(O)n(C2CCCCCC2)c(=O)[nH]c1=O`, the figure is -21.3%; as for `c1ccc(C(CN2CCCCC2)c2ccccc2)cc1`, 2.82%.
Consider `O=P1(Oc2ccccc2)CC(O)C(O)C(COCc2ccccc2)O1` (stereo not given), for which the “activity change, negative = inhibition” value is 9.74%.
With `Oc1ccc2c3c1OC1[C@H](O)CC[C@@]4(O)[C@@H](C2)N(CC2CC2)CC[C@]314` (stereo not given in full), the Potency result is “inactive”.
Same read-out and setting: under `c1ccc(Cc2nn3c(Cn4cnc5ccccc54)nnc3s2)cc1` stands 23.1 µM (active).
On to `C[C@]12CCCCC1=CC(=O)C1C2CC[C@@]2(C)C1C[C@@H](F)[C@@H]2O` (stereo not given in full), for which the “activity change, negative = inhibition” value was -20%.
The same measure, in the same setting: under `CCC(=O)OC(Cc1ccccc1)(c1ccccc1)C(C)CN(C)C` (stereo not given) stands -0.661%.
Consider `O=C(CCC(=O)N1C[C@H]2C[C@@H](C1)c1cccc(=O)n1C2)NCc1ccccc1C(F)(F)F`, for which the “activity change, negative = inhibition” value is -12.9%.
On to `COC1C(O)C(C)OC(OC2CCC3(C=O)C(CCC4C3CCC3(C)C(C5=CC(=O)OC5)CCC43O)C2)C1O` (stereo not given), for which the Potency was 0.0231 µM (active).
For the molecule `Cc1ccc(N(C)C(=O)Oc2cccc3ccc(C)nc23)cc1`, the “activity change, negative = inhibition” value was -14.6%.
Same read-out and setting: as for `CCN1C(=O)NC(=O)C2(CCCC2)C1=O`, the figure is -20.2%.
Take `COP(=O)(NS(=O)(=O)c1ccccc1)OC`: the “activity change, negative = inhibition” value was 0.416%.
For `COc1ccc2c(c1)[C@]13CCCCC1C(C2)N(C)CC3` (stereo not given in full), the “activity change, negative = inhibition” value was -3.89%.
On to `CC[C@H]1CC2CN3CCc4c([nH]c5ccccc45)C(C(=O)OC)(C2)C13` (stereo not given in full), for which the “activity change, negative = inhibition” value is -5.41%.
The same measure, in the same setting: under `O=C1NC(=O)C(CCOc2ccccc2)(CCc2ccccc2)C(=O)N1` stands -22.3%.
As for `CCC(=O)c1ccc(OCC(=O)N2CCN(CC(=O)Nc3ccc(C)cc3)CC2)cc1`, the “activity change, negative = inhibition” value was 0.865%.
Take `O=c1[nH]c(CN2CC=C(c3ccccc3)CC2)nc2scc(-c3cccs3)c12`: the “activity change, negative = inhibition” value was 0.416%.
Same read-out and setting: under `CC12CCC3C(CCC4CC(=O)CCC43C)C1CC(=NO)C2=O` (stereo not given) stands -13.9%; under `CN1CCc2cc3c(cc2[C@H]1[C@@H]1OC(=O)c2c1ccc1c2OCO1)OCO3`, 6.77%.
Consider `CCC(=NCCc1ccccc1)c1c(O)n(C2CCCCC2)c(=O)[nH]c1=O`, for which the Potency was 20.6 µM (active).
In the case of `COC(=O)[C@@H]1C(OC(=O)c2ccccc2)CC2CCC1N2C` (stereo not given in full), the “activity change, negative = inhibition” value is 0.299%.
Consider `O=C1N=c2ccccc2=C/C1=C\c1c(O)[nH]c(=S)[nH]c1=O`, for which the “activity change, negative = inhibition” value was -14.9%.
Consider `O=C(Nc1cccc(OC(=O)N2CCCCC2)c1)N1CCOCC1`, for which the Potency is 16.4 µM (active).
Turning to `CC(CC(C#N)(c1ccccc1)c1ccccc1)N1CCCCC1` (stereo not given), the “activity change, negative = inhibition” value is 3.56%.
On the same count and under the same terms, as for `CC=C(C)C(=O)OC1CCN2CC=C(COC(=O)C(O)(C(C)OC)C(C)(C)O)C12` (stereo not given), the figure is -9.73%; as for `COC(=O)C1=C(c2ccc3ccccc3c2)C[C@@H]2CC[C@H]1N2C(=O)NCCO`, -2.19%.

For the origin of these results see PubChem BioAssay AID504444 (National Center for Advancing Translational Sciences (NCATS), 2011).
